The text below walks through data of PubChem BioAssay AID2717 (Broad Institute, 2010).

In all, about 300,000 compounds went through this assay and about 3,200 (1.1%) were called active. This excerpt belongs to a sample that is enriched for actives. A number with no mark means an inactive call. Cut-off read from the data, not from the text of the source: active = inhibition above about 75%; inconclusive = no clear call, values can overlap the other calls; inactive = below that; tested in HMLE shEcad cells.

This assay is described as follows: growth suppression of cancer stem-like cells – cell-based, luminescence, primary screen (AID 2717). To be noted: cancer stem cell-like cells viability, at 7.5 µM, stronger effect = higher value.
For the molecule `CC[C@]1(O)CC2CN(CCc3c([nH]c4ccccc34)[C@@](C(=O)OC)(c3cc4c(cc3OC)N(C=O)[C@H]3[C@@](O)(C(=O)OC)[C@H](OC(C)=O)[C@]5(CC)C=CCN6CC[C@]43[C@@H]65)C2)C1` (some centres undefined), the inhibition was 62.5%.
The figure for `O=C(Nc1ccn(Cc2ccccc2F)n1)c1ccc(COc2ccc(Cl)cc2Cl)o1` is 80.3% (active).
As to `CCN1CCN(C(c2cccnc2)c2cc(Cl)c3cccnc3c2O)CC1` (centres undefined), the inhibition is 77.7% (active).
Take `COc1ccc(CCNC(=O)CSc2nc3[nH]ncc3c(=O)n2-c2cccc(C(F)(F)F)c2)cc1OC`: the inhibition is -2.41%.
The figure for `Cc1ccc(-n2[nH]c(C)c(/C=N/N3C(=O)c4cccc5cccc(c45)C3=O)c2=O)cc1` is 24.4%; for `Cn1nc(C(F)(F)F)c(C(=O)Nc2cccc(C(F)(F)F)c2)c1SCc1ccc(Cl)cc1` it is 105% (active).
For `Cc1cccc(NC(=O)c2ccc(S(=O)(=O)N(C)c3ccccc3)cc2)n1`, the inhibition is -22%.
Take `CN(CC(=O)NCCc1ccc(S(N)(=O)=O)cc1)CC(=O)Nc1ccc(F)c(F)c1F`: the inhibition is -16.9%.
Consider `C/C(N)=C(/C#N)C(=O)COC(=O)c1cc(-c2ccccc2)nc2ccc(Br)cc12`, for which the inhibition was -0.788%.
With `CCCCNc1c(-c2cccc(Sc3ccc(OC)cc3)c2)nc2ccccn12`, the inhibition is 78% (active).
Turning to `CC1(c2ccccc2)NC(=O)N(CC(=O)N2CC(=O)Nc3ccccc32)C1=O` (centres undefined), the inhibition is -24.5%.
Next, `COc1cc(OC)nc(S(C)(=O)=O)n1`: 2.64%.
Next, `Cc1ccc(NNC(=O)c2cccs2)cc1Cl`: 90.5% (active); `O=C(OCC(=O)N1CCCCC1)c1ccc(OC(F)(F)F)cc1`: -0.262%; `COc1ccc(Br)cc1C(=O)Nc1cccc(C)c1C`: -31%.
Next, `COCCn1c(C)cc(C(=O)CN2c3cccc4cccc(c34)S2(=O)=O)c1C`: 12.1%; `O=C1C=C(c2cc(C(F)(F)F)cc(C(F)(F)F)c2)C[C@@H](c2ccc3c(c2)OCO3)C1`: 34.8%; `CC1Sc2ccc(C(=O)NCc3ccccc3Cl)cc2NC1=O` (centres undefined): -22.7%.
`CCN(CC)S(=O)(=O)c1ccc(N2CCCC2)c(NC(=O)c2ccc([N+](=O)[O-])o2)c1`: the inhibition was 27.4%.
`CC(=O)C(CC(=O)N1CCCC1)C(=O)Nc1ccc(Cl)cc1` (centres undefined): the inhibition is -5.74%.
Next, `CC(C)CC1(C)NC(=O)N(CC(=O)Nc2ccc3c(c2)OCCO3)C1=O` (centres undefined): -19%.
In the case of `CC1=NN(c2ccc(Cl)c(C(=O)O)c2)C(=O)/C1=C/c1ccc(-c2ccccc2[N+](=O)[O-])o1`, the inhibition is 12.7%.
As for `CCc1ccc(-c2nn(-c3ccccc3C)cc2C(=O)N2CCN(C3CCS(=O)(=O)C3)CC2)cc1` (centres undefined), the inhibition is -16.1%.
Next, `CC1=NN(c2ccccc2)C(=O)C1C(=O)c1ccc([N+](=O)[O-])cc1` (centres undefined): -1.87%.
